# Measurements taken from paper PMC4081100, “A DNA-binding-site landscape and regulatory network analysis for NAC transcription factors in Arabidopsis thaliana”.
# What was measured:
# Assay in all cases: universal protein binding microarray (PBM); transcription factors of Arabidopsis thaliana; high values mean tight binding
# [1] = biological target: T1, GST-ANAC092(1-176) (Arabidopsis thaliana, UniProt Q9FKA0 1-176); conditions: protein: recombinant; tags: GST; chain copies: 2; dsDNA, one strand shown
# T1 sequence: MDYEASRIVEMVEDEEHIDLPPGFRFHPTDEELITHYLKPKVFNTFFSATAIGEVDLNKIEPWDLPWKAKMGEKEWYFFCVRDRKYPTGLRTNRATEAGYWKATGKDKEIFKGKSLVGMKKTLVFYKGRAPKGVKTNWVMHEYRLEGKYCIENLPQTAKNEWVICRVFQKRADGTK
# In short: (§1)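 Cells were induced to make GST-tagged NAC-domain, full-length or DNA-binding-domain proteins, and zinc acetate was added for zinc-finger proteins. These proteins were purified on glutathione–Sepharose 4B, quantified by A280 or anti-GST western blot, and applied in duplicate at 200 to 500 nM final to custom all-10-mer Agilent 4 × 180K arrays that primer extension had made double-stranded. Binding is given as the normalised enrichment score (E-score) for scored gapped and ungapped 8-mers.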
# [2] = biological target: GST-NTL6(1-168) (Arabidopsis thaliana, UniProt Q9SCK6 1-168); conditions: protein: recombinant; tags: GST; chain copies: 2; dsDNA, one strand shown
# In short: as §1
# [3] = biological target: T2, GST-ANAC019 NAC domain (Arabidopsis thaliana, UniProt Q9C932 14-162); conditions: protein: recombinant; tags: GST; chain copies: 2; dsDNA, one strand shown
# T2 sequence: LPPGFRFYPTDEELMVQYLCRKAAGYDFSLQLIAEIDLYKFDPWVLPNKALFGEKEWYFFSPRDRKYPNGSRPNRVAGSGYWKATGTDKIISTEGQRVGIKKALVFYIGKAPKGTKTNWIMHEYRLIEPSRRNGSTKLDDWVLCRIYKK
# In short: as §1
# [4] = biological target: T3, GST-ANAC055(1-171) (Arabidopsis thaliana, UniProt Q9LDY8 1-171); conditions: protein: recombinant; tags: GST; chain copies: 2; dsDNA, one strand shown
# T3 sequence: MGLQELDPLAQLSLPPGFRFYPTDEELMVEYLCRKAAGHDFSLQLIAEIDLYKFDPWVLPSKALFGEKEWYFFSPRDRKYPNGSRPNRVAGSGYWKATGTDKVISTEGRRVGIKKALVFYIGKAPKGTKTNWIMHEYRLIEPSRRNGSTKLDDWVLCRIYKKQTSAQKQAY
# In short: as §1
# [5] = biological target: T4, GST-ATAF1 NAC domain (Arabidopsis thaliana, UniProt Q39013 7-158); conditions: protein: recombinant; tags: GST; chain copies: 2; dsDNA, one strand shown
# T4 sequence: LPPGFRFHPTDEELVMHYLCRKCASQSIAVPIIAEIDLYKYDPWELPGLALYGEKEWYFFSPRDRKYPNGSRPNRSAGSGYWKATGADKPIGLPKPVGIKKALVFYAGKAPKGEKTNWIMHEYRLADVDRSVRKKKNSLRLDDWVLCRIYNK
# In short: as §1
# [6] = biological target: T5, GST-ANAC092(1-285) full length (Arabidopsis thaliana, UniProt Q9FKA0 1-285); conditions: protein: recombinant; tags: GST; chain copies: 2; dsDNA, one strand shown
# T5 sequence: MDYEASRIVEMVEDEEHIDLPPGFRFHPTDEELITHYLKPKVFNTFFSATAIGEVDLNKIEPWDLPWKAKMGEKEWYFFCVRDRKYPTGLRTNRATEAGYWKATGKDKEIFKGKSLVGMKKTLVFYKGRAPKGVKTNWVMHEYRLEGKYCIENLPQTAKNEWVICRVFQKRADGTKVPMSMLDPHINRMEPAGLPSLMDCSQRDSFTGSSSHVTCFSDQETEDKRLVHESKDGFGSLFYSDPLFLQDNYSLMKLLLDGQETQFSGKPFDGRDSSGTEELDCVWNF
# In short: as §1
# [7] = biological target: T6, GST-NAP(1-166) (Arabidopsis thaliana, UniProt O49255 1-166); conditions: protein: recombinant; tags: GST; chain copies: 2; dsDNA, one strand shown
# T6 sequence: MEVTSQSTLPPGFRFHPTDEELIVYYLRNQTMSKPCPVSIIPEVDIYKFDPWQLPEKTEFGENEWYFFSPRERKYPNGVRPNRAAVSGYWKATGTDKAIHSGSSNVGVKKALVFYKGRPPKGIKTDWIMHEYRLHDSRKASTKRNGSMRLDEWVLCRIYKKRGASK
# In short: as §1
# [8] = biological target: T7, GST-NST2(1-184) (Arabidopsis thaliana, UniProt Q9M274 1-184); conditions: protein: recombinant; tags: GST; chain copies: 2; dsDNA, one strand shown
# T7 sequence: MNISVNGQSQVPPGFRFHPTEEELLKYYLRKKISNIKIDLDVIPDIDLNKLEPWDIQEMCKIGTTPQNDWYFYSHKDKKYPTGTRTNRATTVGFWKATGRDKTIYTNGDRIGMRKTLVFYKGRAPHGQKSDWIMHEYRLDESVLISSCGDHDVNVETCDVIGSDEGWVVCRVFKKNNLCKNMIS
# In short: as §1
# [9] = biological target: T8, GST-NTL8 NAC domain (Arabidopsis thaliana, UniProt Q9XIN7 14-156); conditions: protein: recombinant; tags: GST; chain copies: 2; dsDNA, one strand shown
# T8 sequence: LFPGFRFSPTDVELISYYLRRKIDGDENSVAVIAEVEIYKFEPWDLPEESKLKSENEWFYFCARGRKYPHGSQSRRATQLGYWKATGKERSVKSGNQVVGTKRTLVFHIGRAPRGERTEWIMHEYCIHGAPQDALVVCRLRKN
# In short: as §1
# [10] = biological target: T9, GST-SND1(1-203) (Arabidopsis thaliana, UniProt Q9LPI7 1-203); conditions: protein: recombinant; tags: GST; chain copies: 2; dsDNA, one strand shown
# T9 sequence: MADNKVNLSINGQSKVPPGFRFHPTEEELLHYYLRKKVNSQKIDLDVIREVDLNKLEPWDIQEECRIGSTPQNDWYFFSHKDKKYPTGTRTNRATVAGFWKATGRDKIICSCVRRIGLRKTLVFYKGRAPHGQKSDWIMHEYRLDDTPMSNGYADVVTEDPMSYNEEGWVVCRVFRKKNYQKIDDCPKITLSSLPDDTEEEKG
# In short: as §1
# [11] = biological target: T10, GST-VND3 NAC domain (Arabidopsis thaliana, UniProt Q9FH59 12-162); conditions: protein: recombinant; tags: GST; chain copies: 2; dsDNA, one strand shown
# T10 sequence: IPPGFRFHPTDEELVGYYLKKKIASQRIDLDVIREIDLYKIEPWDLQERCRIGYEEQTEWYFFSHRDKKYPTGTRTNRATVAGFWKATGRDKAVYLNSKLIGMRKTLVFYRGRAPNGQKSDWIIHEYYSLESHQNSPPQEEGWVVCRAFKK
# In short: as §1
# [12] = biological target: T11, GST-VND7 NAC domain (Arabidopsis thaliana, UniProt Q9C8W9 9-158); conditions: protein: recombinant; tags: GST; chain copies: 2; dsDNA, one strand shown
# T11 sequence: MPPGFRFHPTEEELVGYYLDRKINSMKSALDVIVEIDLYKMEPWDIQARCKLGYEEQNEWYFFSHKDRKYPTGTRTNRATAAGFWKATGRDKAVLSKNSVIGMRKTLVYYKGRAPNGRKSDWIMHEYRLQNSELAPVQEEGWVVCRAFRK
# In short: as §1
# [13] = biological target: GST-WRKY1(266-371) (Arabidopsis thaliana, UniProt Q9SI37 266-371); conditions: protein: recombinant; tags: GST; dsDNA, one strand shown
# In short: as §1
# Chain of GST-NTL6(1-168) (Q9SCK6 1-168): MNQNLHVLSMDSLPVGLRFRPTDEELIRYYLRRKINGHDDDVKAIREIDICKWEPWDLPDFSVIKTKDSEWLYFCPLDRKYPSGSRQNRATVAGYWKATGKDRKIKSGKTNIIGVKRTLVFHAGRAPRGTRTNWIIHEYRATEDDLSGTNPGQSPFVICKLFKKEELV
# Chain of GST-WRKY1(266-371) (Q9SI37 266-371): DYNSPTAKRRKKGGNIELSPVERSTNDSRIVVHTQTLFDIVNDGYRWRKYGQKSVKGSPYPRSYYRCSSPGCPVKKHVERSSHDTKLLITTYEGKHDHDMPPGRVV
Sequence,binding signal [1] [E-score],binding signal [2] [E-score],binding signal [3] [E-score],binding signal [4] [E-score],binding signal [5] [E-score],binding signal [6] [E-score],binding signal [7] [E-score],binding signal [8] [E-score],binding signal [9] [E-score],binding signal [10] [E-score],binding signal [11] [E-score],binding signal [12] [E-score],binding signal [13] [E-score]
CTTACCCC,0.192,0.322,0.132,0.191,0.0855,0.179,0.096,0.175,0.405,0.198,0.101,0.149,0.0524
TGAAGAAA,0.188,0.339,0.151,0.114,0.129,0.0672,0.0893,0.241,0.45,0.152,0.121,0.215,0.211
ACACGCAA,0.498,0.0863,0.484,0.473,0.439,0.498,0.487,0.47,0.218,0.477,0.477,0.482,0.172
TCACGCAA,0.488,0.0728,0.467,0.398,0.336,0.488,0.433,0.396,0.177,0.473,0.448,0.462,0.0966
ACGTAAGT,0.357,0.212,0.418,0.402,0.407,0.39,0.344,0.233,0.125,0.35,0.414,0.42,0.112
AGACGTGA,0.217,0.0777,0.425,0.368,0.356,0.272,0.223,0.157,0.116,0.25,0.358,0.348,0.116
AACGTAGA,0.21,0.145,0.0983,0.226,0.163,0.329,0.0935,0.34,–,0.408,0.206,0.184,0.317
GTAAGTCA,0.109,0.283,0.134,0.228,0.238,0.268,0.0612,0.21,–,0.234,0.19,0.232,0.429
GACGTAAC,0.354,0.088,0.355,0.369,0.268,0.4,0.409,0.24,0.204,0.392,0.367,0.296,0.152
ATTACGTA,0.459,0.201,0.474,0.438,0.404,0.449,0.47,0.331,0.134,0.44,0.468,0.458,0.0642
ACGTAACG,0.423,0.0652,0.436,0.389,0.348,0.438,0.411,0.272,0.118,0.415,0.359,0.409,0.078
AATGCGTG,0.434,0.147,0.324,0.227,0.271,0.44,0.227,0.243,–,0.288,0.286,0.254,0.087
GTACGTCA,0.441,0.0743,0.413,0.295,0.366,0.45,0.363,0.244,0.149,0.422,0.38,0.373,0.228
ACGCAAGA,0.449,0.116,0.243,0.264,0.156,0.456,0.285,0.315,0.128,0.405,0.252,0.194,0.123
CACGTCAG,0.336,–,0.261,0.19,0.203,0.407,0.154,–,–,0.0864,0.127,0.214,0.081
ATACGTCA,0.412,–,0.251,0.267,0.345,0.435,0.373,0.183,–,0.298,0.337,0.322,0.196
ACACGTCT,0.422,–,0.459,0.405,0.393,0.425,0.346,0.168,–,0.174,0.396,0.421,0.114
CTACGTCA,0.0986,–,0.133,0.129,0.166,0.318,0.148,0.31,–,0.452,0.144,0.176,0.137
ATAACGTA,0.418,0.119,–,0.19,0.289,0.423,0.187,0.37,–,0.465,0.334,0.156,0.0761
GTCACGCA,0.319,–,0.307,0.236,0.193,0.4,0.197,0.119,–,0.257,0.167,0.252,0.228
AAGGAAAG,0.261,0.398,0.104,0.181,0.0767,0.186,–,0.239,0.467,0.262,0.0708,0.117,0.0652
GCACGTCA,0.449,–,0.421,0.341,0.317,0.465,0.341,0.229,–,0.29,0.368,0.38,0.195
CTTTCTTC,0.137,0.295,–,–,0.117,0.21,0.0839,0.0636,0.41,0.181,0.074,0.0647,0.156
GTTCCGTA,0.351,–,0.43,0.448,0.438,0.373,0.455,0.179,–,0.377,0.375,0.439,0.0936
GTAAGTAA,0.246,0.474,0.0906,0.199,0.245,0.334,–,0.239,0.195,0.307,0.279,0.186,0.122
AGATTGAC,0.135,0.0646,–,0.0571,0.0846,0.15,–,0.0869,–,0.179,0.0944,0.0768,0.457
TAGCGTGA,0.441,0.0555,0.209,0.114,0.17,0.454,–,0.228,–,0.42,0.242,0.191,0.0738
